# Results: the antibiotic and cytotoxicity screens of Wong et al. (2023)
# Among all 39,000 compounds or so, about 1,500 (3.8%) were called active. The full list was thinned out, with actives kept by preference.
# Test system: HSkMC (human skeletal muscle cells)
# Test: cytotoxicity call (relative viability < 0.9)
# Details: 10 µM
row,Compound,cytotoxicity call
1,CCCCC(CC)CN1CN(CC(CC)CCCC)CC(C)(N)C1 (stereo not given),active
2,C[C@@H]1CN([C@H](C)CO)C(=O)Cc2cc(NC(=O)Cc3ccccc3)ccc2O[C@@H]1CN(C)Cc1ccc(C(F)(F)F)cc1,inactive
3,C[C@@H]1CN([C@H](C)CO)C(=O)Cc2cc(NS(=O)(=O)c3ccccc3)ccc2O[C@H]1CN(C)S(=O)(=O)c1cccs1,inactive
4,O=C(N[C@H]1CC[C@@H](CCNS(=O)(=O)c2ccc(F)cc2)O[C@H]1CO)C1CC1,inactive
5,C[C@@H]1CN([C@@H](C)CO)C(=O)c2cccc(NC(=O)CCCCCC(=O)Nc3ccccc3N)c2O[C@H]1CN(C)S(=O)(=O)c1cn(C)cn1,inactive
6,C[C@@H]1CN([C@@H](C)CO)C(=O)c2cc(C#CC(C)(C)O)cnc2O[C@H]1CN(C)C(=O)CN(C)C,inactive
7,Cc1noc(C)c1NC(=O)N(C)C[C@@H]1Oc2ccc(NC(=O)CCCN(C)C)cc2C(=O)N([C@@H](C)CO)C[C@H]1C,inactive
8,C[C@@H]1CN([C@H](C)CO)C(=O)c2cc(NC(=O)c3ccncc3)ccc2O[C@@H](C)CCCCO[C@@H]1CN(C)C(=O)C1CCCCC1,inactive
9,COc1ccc(CN(C)C[C@@H]2OCCCC[C@@H](C)Oc3ccc(NC(=O)Nc4ccc(C(F)(F)F)cc4)cc3C(=O)N([C@@H](C)CO)C[C@H]2C)cc1,active
10,C[C@H]1CCCCO[C@H](CN(C)C(=O)c2ccccc2)[C@@H](C)CN([C@@H](C)CO)C(=O)c2cc(NC(=O)Nc3ccc(C(F)(F)F)cc3)ccc2O1,inactive
11,CN(C)CCCCCCNC(=O)[C@@H]1C[C@@H]2C(=O)NCC(=O)N2[C@@H]1c1cccc(OCCO)c1,inactive
12,C[C@H]1CN([C@@H](C)CO)C(=O)c2cc(C3=CCCCC3)cnc2O[C@H]1CN(C)C(=O)CN1CCOCC1,inactive
13,C[C@H]1CN([C@@H](C)CO)C(=O)c2cc(NS(=O)(=O)c3ccccc3)ccc2O[C@H]1CN(C)CC1CC1,inactive
14,C[C@@H]1CN([C@H](C)CO)C(=O)Cc2cc(NC(=O)Nc3ccc(C(F)(F)F)cc3)ccc2O[C@@H]1CN(C)S(C)(=O)=O,inactive
15,C[C@H]1CCCCO[C@@H](CN(C)C(=O)Nc2ccc(C(F)(F)F)cc2)[C@@H](C)CN([C@@H](C)CO)C(=O)c2cc(NS(C)(=O)=O)ccc2O1,inactive
16,C[C@@H]1CN([C@@H](C)CO)S(=O)(=O)c2ccc(/C=C/c3ccccc3)cc2O[C@@H]1CN(C)C(=O)Nc1cc(F)ccc1F,inactive
17,C[C@@H]1CCCCO[C@@H](CN(C)S(=O)(=O)c2ccc(Cl)cc2)[C@@H](C)CN([C@H](C)CO)C(=O)c2cc(NC(=O)Nc3cccc4ccccc34)ccc2O1,inactive
18,Clc1ccc(COC(Cn2ccnc2)c2ccc(Cl)cc2Cl)cc1.O=[N+]([O-])O (stereo not given),inactive
19,C[C@@H]1CN([C@H](C)CO)C(=O)Cc2cc(NS(C)(=O)=O)ccc2O[C@H]1CN(C)C(=O)Nc1ccc2c(c1)OCO2,inactive
20,C[C@@H]1CN([C@H](C)CO)C(=O)c2cc(NS(=O)(=O)c3ccc(Cl)cc3)ccc2O[C@@H](C)CCCCO[C@@H]1CN(C)C(=O)NC1CCCCC1,inactive
21,Cc1ccc(S(=O)(=O)Nc2ccc3c(c2)C(=O)N([C@@H](C)CO)C[C@H](C)[C@H](CN(C)Cc2ccc(C(F)(F)F)cc2)OCCCC[C@H](C)O3)cc1,inactive
22,C[C@@H]1CN([C@@H](C)CO)C(=O)c2cc(NC(=O)Cc3cn(C)c4ccccc34)ccc2O[C@H]1CN(C)Cc1ccc(Cl)c(Cl)c1,inactive

row,Compound,cytotoxicity call
1,COc1ccc(C#Cc2ccc([C@H]3[C@@H](CO)N4CCCCN(S(=O)(=O)c5cn(C)cn5)C[C@H]34)cc2)cc1,active
2,CCCNC(=O)[C@@]1(Sc2ccc(C)cc2)CC(=O)N(Cc2ccccc2C(F)(F)F)[C@@H]1c1ccc(CO)cc1,inactive
3,CN1C[C@@H](N)CC1=O,inactive
4,Cc1ccc(S(=O)(=O)Nc2ccc3c(c2)C(=O)N([C@H](C)CO)C[C@H](C)[C@H](CN(C)C(=O)Nc2cccc4ccccc24)OCCCC[C@H](C)O3)cc1,active
5,CC(=O)N(C)C[C@H]1Oc2ncc(C#CC(C)(C)O)cc2C(=O)N([C@H](C)CO)C[C@H]1C,inactive
6,CN1CCN(Cc2ccc(NC(=O)Nc3ccc(Oc4cc(NC(=O)C5CC5)ncn4)cc3)cc2C(F)(F)F)CC1,active
7,COc1ccc(NC(=O)N2C[C@@H](O)COC[C@@H]3O[C@H](CC(=O)NC4Cc5ccccc5C4)CC[C@H]32)cc1,inactive
8,CC(C)NC(=O)Nc1ccc2c(c1)C(=O)N([C@H](C)CO)C[C@@H](C)[C@@H](CN(C)S(=O)(=O)c1cn(C)cn1)O2,inactive
9,C[C@@H]1CCCCO[C@@H](CN(C)C(=O)Nc2ccccc2)[C@@H](C)CN([C@H](C)CO)C(=O)c2cc(NS(=O)(=O)c3ccccc3)ccc2O1,inactive
10,C[C@H]1CN([C@@H](C)CO)C(=O)Cc2cc(NS(=O)(=O)c3ccc(Cl)cc3)ccc2O[C@@H]1CN(C)Cc1ccc(C(F)(F)F)cc1,active
11,C[C@H]1CN([C@@H](C)CO)C(=O)c2cc(NS(=O)(=O)c3ccc(Cl)cc3)ccc2O[C@H]1CN(C)Cc1ccc(Oc2ccccc2)cc1,active
12,O[C@@H](COc1cccc2ncccc12)CN1CCN([C@@H]2c3ccccc3[C@@H]3[C@H](c4ccccc42)C3(F)F)CC1,active
13,C[C@@H]1CN([C@H](C)CO)C(=O)c2cccc(NS(=O)(=O)c3ccc(Cl)cc3)c2O[C@H]1CN(C)Cc1ccc(-c2ccccc2)cc1,inactive
14,CCCCCCc1ccc(O)cc1O.Nc1c2ccccc2nc2ccccc12,inactive
15,COc1ccc(S(=O)(=O)Nc2ccc3c(c2)C(=O)N([C@@H](C)CO)C[C@@H](C)[C@H](CN(C)S(=O)(=O)c2ccc(F)cc2)O3)cc1,inactive
16,COc1ccc(CN(C)C[C@H]2Oc3ccc(NC(=O)Nc4ccc(C(F)(F)F)cc4)cc3C(=O)N([C@@H](C)CO)C[C@@H]2C)cc1,active
17,COCCCNC(=O)[C@@]1(Sc2ccc(C)cc2)CC(=O)N(Cc2ccccc2C(F)(F)F)[C@@H]1c1ccc(CO)cc1,inactive
18,Cc1noc(C)c1S(=O)(=O)Nc1ccc2c(c1)C(=O)N([C@H](C)CO)C[C@H](C)[C@@H](CN(C)S(=O)(=O)c1ccc(F)cc1)O2,inactive
19,Cn1cnc(S(=O)(=O)N2C[C@@H](O)COC[C@@H]3O[C@@H](CC(=O)NC4Cc5ccccc5C4)CC[C@H]32)c1,inactive
20,C[C@@H]1CCCCO[C@H](CN(C)C(=O)Nc2cccc3ccccc23)[C@@H](C)CN([C@H](C)CO)C(=O)c2cc(NC(=O)C3CCCCC3)ccc2O1,inactive
21,C[C@H]1CN([C@@H](C)CO)C(=O)c2cccc(NC(=O)c3ccc(-c4nccs4)cc3)c2O[C@@H]1CN(C)Cc1ccccc1,inactive
22,C[C@H](CO)N1C[C@H](C)[C@@H](CN(C)Cc2ccc(-c3ccccc3)cc2)Oc2ccc(NC(=O)Nc3ccc(F)cc3)cc2CC1=O,inactive

row,Compound,cytotoxicity call
1,COc1ccc(-c2cnc3c(c2)C(=O)N([C@H](C)CO)C[C@H](C)[C@H](CN(C)C(=O)Cc2ccncc2)O3)cc1,inactive
2,CC(=O)NC1C(O)CC(O)(C(=O)O)OC1C(O)C(O)CO (stereo not given),inactive
3,O=C(C[C@H]1C[C@@H]2c3cc(NC(=O)NC4CCCC4)ccc3O[C@@H]2[C@@H](CO)O1)NCc1ccc(-c2ccccc2)cc1,active
4,COc1ccc(S(=O)(=O)Nc2cccc3c2O[C@@H](CN(C)S(=O)(=O)c2cn(C)cn2)[C@H](C)CN([C@H](C)CO)C3=O)cc1,inactive
5,Cc1noc(C)c1NC(=O)N(C)C[C@H]1Oc2c(NC(=O)NC(C)C)cccc2C(=O)N([C@H](C)CO)C[C@H]1C,inactive
6,C[C@@H]1CCCCO[C@H](CN(C)C(=O)C2CCCCC2)[C@H](C)CN([C@H](C)CO)C(=O)c2cc(NC(=O)Cc3ccccc3)ccc2O1,inactive
7,C[C@H](CO)N1C[C@H](C)[C@@H](CN(C)Cc2ccc(Cl)c(Cl)c2)OCCCC[C@H](C)Oc2ccc(NC(=O)CCC(F)(F)F)cc2C1=O,inactive
8,C[C@H](CO)N1C[C@H](C)[C@@H](CN(C)S(=O)(=O)c2ccc3ccccc3c2)OCc2cn(nn2)CCCC1=O,inactive
9,C[C@H]1CN([C@@H](C)CO)C(=O)Cc2cc(NC(=O)Nc3ccccc3)ccc2O[C@H]1CN(C)Cc1ccc(Cl)c(Cl)c1,active
10,C[C@@H]1CCCCO[C@@H](CN(C)Cc2ccncc2)[C@H](C)CN([C@@H](C)CO)C(=O)c2cc(NS(C)(=O)=O)ccc2O1,inactive
11,CC(C)(Sc1cc(C(C)(C)C)c(O)c(C(C)(C)C)c1)Sc1cc(C(C)(C)C)c(O)c(C(C)(C)C)c1 [listing 2 of 2 here],inactive
12,CCS(=O)(=O)NCC[C@H]1CC[C@H](NC(=O)C2CC2)[C@@H](CO)O1,inactive
13,C[C@H](O)C#Cc1ccc2c(c1)O[C@H](CN(C)C(=O)Nc1ccccc1)[C@H](C)CN([C@H](C)CO)S2(=O)=O,inactive
14,C[C@@H]1CN([C@H](C)CO)C(=O)c2cc(NC(=O)Nc3ccc(C(F)(F)F)cc3)ccc2O[C@@H](C)CCCCO[C@H]1CN(C)Cc1ccc(C(=O)O)cc1,inactive
15,C[C@H](CO)N1C[C@H](C)[C@H](CN(C)C(=O)Nc2ccc3c(c2)OCO3)OCc2cn(nn2)CCCC1=O,inactive
16,C=CCOC(=O)[C@H]1[C@@H]2C(=O)O[C@@H](c3ccccc3)[C@@H](c3ccccc3)N2[C@@H](c2ccc(OCCOC(=O)[C@H]3C[C@H]4C(=O)N[C@@H](Cc5ccccc5)C(=O)N4[C@H]3c3cccc(OCCO)c3)cc2)[C@]12C(=O)Nc1ccc(I)cc12,inactive
17,C[C@@H]1CCCCO[C@H](CN(C)Cc2ccc(Cl)c(Cl)c2)[C@H](C)CN([C@@H](C)CO)C(=O)c2cc(NC(=O)Cc3ccccc3)ccc2O1,inactive
18,C[C@@H]1CN([C@H](C)CO)C(=O)Cc2cc(NS(=O)(=O)c3cn(C)cn3)ccc2O[C@H]1CN(C)C(=O)Nc1ccc(F)cc1,inactive
19,C[C@@H]1CCCCO[C@@H](CN(C)C(=O)NC2CCCCC2)[C@H](C)CN([C@@H](C)CO)C(=O)c2cc(NC(=O)Cc3ccccc3)ccc2O1,inactive
20,CC(C)(Sc1cc(C(C)(C)C)c(O)c(C(C)(C)C)c1)Sc1cc(C(C)(C)C)c(O)c(C(C)(C)C)c1 [listing 1 of 2 here],inactive
21,C[C@@H]1CN([C@@H](C)CO)C(=O)c2cc(NC(=O)c3ccccc3)ccc2O[C@@H](C)CCCCO[C@H]1CN(C)C(=O)c1ccccc1,inactive
